Pf Dd2 inh: qHTS Primary assay for Inhibitors of Plasmodium falciparum Dd2 growth in vitro; P. falciparum Dd2 growth, SYBR Green, 72 h; Potency, µM (series often up to 28.9 µM), for inactives: at the highest dose activity, negative = inhibition, most hits filed as inhibitors; 120,000 compounds, 4.3% hits; AID 1347417, 2020; active means well fitted inhibition curve with a large enough effect;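 further: plate controls were DMSO vehicle for no effect and reference drug for full effect; nearly all actives have a fitted effect of over 65% in size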
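Infected erythrocytes (Dd2, 0.3% parasitemia, 2.5% hematocrit final) are added to compound in RPMI-1640/Albumax II medium, grown 72 h at 37C in low oxygen, then lysed with saponin/Triton-X containing SYBR Green and read by fluorescence.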
Starred values were filed as active, the others as inactive; i = inactive; [ ] = remark or other dose. Only a selection was taken, and hits are over-represented in it overall. Potency means the concentration at half of the fitted maximal effect.

SMILES | Pf Dd2 inh
C[C@]1(O)CCN(C(=O)Cc2ccc3c(c2)OCO3)C[C@@H]1O | -8%
CN1C(=O)[C@H]2CN(Cc3cccnc3)C[C@H]2C1=O | i
COCC(=O)NC[C@@H]1C=C(C)[C@H](CC(=O)N(C)Cc2ccccc2)C[C@H]1C(C)C | -5%[44.1 µM]
Cc1cc(=O)n(CC(=O)N2CCN(c3ccc(F)cc3)CC2)c(N2CCc3ccccc3C2)n1 | i
C=CCNC(=O)N[C@H]1C[C@H]2C(=O)Nc3ccc(/C=C/c4ccc(OC)cc4)cc3C(=O)N2C1 | -22%
O=C(NCc1ccccc1)N1CCCCCC1c1nc(-c2ccncc2)no1 (configuration not stated) | -17%
COc1ccc2c(c1)CN(C(=O)NCc1ccccc1)CC[C@H]1COC(=O)N21 | -8%[44.1 µM]
CCC(Sc1nc2c(sc3ccccc32)c(=O)n1CCc1ccccc1)C(=O)N(CC)CC (configuration not stated) | 24%
O=C(CSc1nnc(-c2ccc3c(c2)OCO3)o1)Oc1ccccc1 | 26%
O=C(Cc1cccc(Cl)c1)N1C[C@@H](CO)[C@H](c2ccccn2)C1 | 8%
CCN1CC2(CCN(C(=O)CCc3n[nH]c4c3CCCC4)CC2)OC1=O | -5%
O=C(NCCN1CCCCC1)c1ccc(-c2nnc3ccc(NC(=O)C4CCC4)cn23)cc1 | 1.3µM*
CCC1Oc2ccc(NC(=O)c3ccc([N+](=O)[O-])cc3)cc2CN(Cc2ccccc2F)C1=O (configuration not stated) | -13%
COC(=O)CN(C)Cc1cn(-c2ccc(C)cc2)nc1-c1cccc(C)c1 | -12%
COCCN1C(=O)[C@@H]2C[C@@H](CN2C(C)C)Oc2ccccc21 | -34%[44.1 µM]
CN1CCCCCC(O)c2cc(C(=O)Nc3cccc(OC(F)(F)F)c3)ccc21 (configuration not stated) | 14µM*
CN1C(=O)C(c2ccccc2)CC12CCN(CCC(=O)O)CC2 (configuration not stated) | 10µM*
Cc1ccc2nc(C3CCN(Cc4cccc(Cl)c4)CC3)[nH]c(=O)c2c1 | 1%
COCCC(=O)N1CCC(N2CC3CC(C2)[C@H]2CCCC(=O)N2C3)CC1 (some centres not stated) | -9%
CCc1ccccc1NC(=O)N1CCc2cc(OC)c(OC)cc2C1CC(=O)OC (configuration not stated) | i
COc1ccc(CN2CCCn3nc(C)c(-c4ccccc4Oc4ccccc4)c32)cc1O | 1.3µM*
CCc1nc2c(c(-c3ccc(O)cc3)n1)CN(Cc1ccc(OC)cc1)CC2 | -17%
CC(=O)c1ccc(NC(=O)c2cc(S(=O)(=O)N3CCCCCC3)cn2C)cc1 | 8%
COc1ccc(/C=C/C(=O)Nc2nc3n(n2)C(c2ccccc2)C=C(c2ccc(Cl)cc2)N3)cc1 (configuration not stated) | 5µM*
CCc1nn2c(=O)cc(COC(=O)c3ccc(NC(=O)COc4ccccc4C)cc3)nc2s1 | i
SMILES | Pf Dd2 inh
Cc1cc2nc3n(c(=O)c2n1CC(=O)Nc1ccccc1F)CCCC3 | 103%
FC(F)(F)CN1C2CCC1CN(c1ccc(C(F)(F)F)cn1)C2 | 27%
C#CCNC(=O)c1nc(-c2ccsc2)c2cnccn12 | -11%[44.1 µM]
CN1CC[C@H](c2nc3ccc(C(F)(F)F)cc3[nH]2)C1 | -10%[44.1 µM]
COc1ccc(C(=O)NCCc2noc(C3CC3)n2)cn1 | 0%
COc1ccc(N(C(=O)c2ccccc2F)S(=O)(=O)c2ccc3c(c2)n(C)c(=O)n3C)cc1 | 23%
CCOCCCNC(=O)C1CCCN(c2ncnc3onc(C)c23)C1 (configuration not stated) | 1%
Cc1oc2c(c1C(=O)NCCN(C)C)CN(C(=O)c1ccncc1)CC2 | -9%
Cc1ccc(NC(=O)CN2C(=O)COc3ccc(S(=O)(=O)N4CCCCC4)cc32)cc1Cl | 6%
CC(=O)Nc1ccc(CN2CCOC[C@H]2c2ncc(-c3cccc(Cl)c3)[nH]2)cc1 | -7%[44.1 µM]
Cc1noc(C)c1[S+](=O)([O-])N1CCc2nc(C3CC3)nc(-c3ccc(Cl)cc3)c2CC1 | -16%
CCOC(=O)C1(Cc2ccccc2Cl)CCN(Cc2cccc3c2OCO3)CC1 | 8.9µM*
CCc1ccc2c(c1)NC(c1ccc(C)cc1)=NC(c1cccs1)=N2 | 13µM*
CCc1ccccc1NC(=O)C1c2ccccc2C(=O)N(CCOC)C12CCCC2 (configuration not stated) | i
COc1cccc(C(=O)c2cn(CC(=O)NCc3ccccc3Cl)c3nc(C)ccc3c2=O)c1 | -5%
O=C(C1CCC1)N1CCCC(c2nc(C3CCOCC3)no2)C1 (configuration not stated) | 24%
Cn1ccnc1C(=O)N1CCCN(S(C)(=O)=O)C(c2ccccc2)CC(=O)NCC1 (configuration not stated) | i
COc1ccc(-c2cc(N3CCCN(C(=O)CCCc4ccccc4)CC3)n[nH]2)cc1 | 2.2µM*
CC(C)(O)c1cc(CC2(NCc3cnc4ccccc4c3)COC2)no1 | -23%[44.1 µM]
Cc1cccc(Oc2nc3c(c(=O)n(C)c(=O)n3C)n2Cc2ccccc2)c1C | 20%
COC(=O)CN1C(=O)C(O)(c2c(C)[nH]c3ccccc23)c2ccccc21 (configuration not stated) | 7%[0.594 µM]
CCn1cc(C(=O)NCCc2ccccc2)c(=O)c2cc(S(=O)(=O)N(C)C3CCCCC3)ccc21 | -7%
CC(C)C1CN(c2ccc(C#N)cn2)CCC(=O)N1Cc1ccc(F)cc1 (configuration not stated) | -14%
CCCCOc1ccc(C(=O)Nc2sc3c(c2C(=O)OCC)CCCCC3)cc1 | -17%
CCc1ccc(-c2cc(C)no2)cc1S(=O)(=O)NCc1ccco1 | i
SMILES | Pf Dd2 inh
O=C(CN1CCCCCC1)N1CCC(N2C(=O)C3(CCCC3)C2c2ccccc2)CC1 (configuration not stated) | 4.5µM*
O=C(Cn1c(=O)n2nc(-c3cccc(F)c3)nc2c2ccccc21)NCc1ccc(Cl)cc1 | 33%
CCOC(=O)c1c(C)[nH]c(C)c1S(=O)(=O)N1CCCC(C(=O)NCc2cccc(C)c2)C1 (configuration not stated) | 60%
CCn1c(C)c(C)c2cc(C(=O)NCCCN3CCCCC3)ccc21 | i
Cc1ccc2nc(-c3cccc(NC(=O)c4ccc(Br)o4)c3)oc2c1 | 32%
O=C1CCCCC(Cc2ccccc2)(C(=O)Nc2cccc(F)c2)N1 (configuration not stated) | -10%
C[C@@H](NC(=O)N1CCOC[C@H]1c1ncc(-c2ccc(Cl)cc2)[nH]1)c1ccccc1 | 13µM*
CCOC(=O)C1=C(C)N=C2SC=C(CC(=O)NC3CC3)N2C1c1cccc([N+](=O)[O-])c1 (configuration not stated) | 0%
O=C(N[C@H](Cc1ccccc1)C1CC(O)C1)c1ccc2nccn2c1 (some centres not stated) | -9%
COc1ccc(N2CCN(CC(O)COc3ccc(C)cc3C)CC2)cc1 (configuration not stated) | 1%
COc1cc(Nc2nc(SCc3cccc(Cl)c3)nc3ccccc23)cc(OC)c1 | 10µM*
C[C@]1(CO)[C@H]2Cc3sc(NC(=O)c4ccc(F)cc4)nc3[C@@H](CC(=O)N3CCOCC3)[C@]2(C)CC[C@H]1O | 10µM*
Cc1cccc(NC(=O)COc2ccc3oc4c(c3c2)CCCC4)c1 | 33%
Cn1c(=O)c2ccnn2c2ccc(C(=O)Nc3ccc(N4CCOCC4)cc3)cc21 | i
Cc1ccc(-c2nc(S(=O)(=O)c3ccc(C)cc3)c(N3CCN(c4ccccc4)CC3)o2)cc1 | 25%
O=C(NCc1ccccc1Cl)C1CCCN(c2nc3ccccc3n3cccc23)C1 (configuration not stated) | -29%
Cc1c(C(=O)Nc2cccc(C(F)(F)F)c2)oc2ccc(S(=O)(=O)N(C)C3CCCCC3)cc12 | 11µM*
O=C(O)CSc1c2c(nc3cc(C(=O)Nc4ccc(F)c(Cl)c4)ccc13)CCC2 | -27%
COc1ccc(C(=O)N2CCC3(CC2)NCCc2c3[nH]c3ccccc23)cc1 | -18%
Cc1ccc(C(=O)N2CCC(CCC(=O)N3CCCCC3)CC2)cc1 | 3%
O=C1CCN(S(=O)(=O)c2ccccc2)CCCNCCN1 | 1%
COc1ccc(/C=C/C(=O)Nc2ccc3nc4c(c(Nc5ccc(OC)c(OC)c5)c3c2)CCCC4)cc1 | 2.2µM*
COc1ccc(-c2nc3ccccc3o2)cc1NC(=O)c1ccc(-c2ccc(C)c(Cl)c2)o1 | -16%
